Assay results reported in PubChem BioAssay.
Calls of active or inactive are those of the source.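 How the source made its calls, unless noted: active means fluorescence slope higher than the sample average by over 3 SD (cut at about -0.22 in these data, passing the limit was not always enough); inactive means the rest.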

How the values were obtained:
[1] = inhibitors of TNFa-induced NFkB p65 translocation, primary screen, imaging, HUVEC, MLSMR starter and 10KST1 sets (AID 438;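 active means inhibition above 20% together with a positive visual image hit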;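 further: compound added about 3h40 before a 20 min TNFalpha stimulation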;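 on inhibition: signal is the nuclear over cytoplasmic p65 intensity ratio per well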); settings: HUVEC TNFa-induced p65 nuclear translocation; cell count: measured here: nuclei count (cytotoxicity indicator), at 2.08 µM; inhibition: at 2 µM, stronger effect = higher value, 0% TNFa-plus-vehicle, 100% no-TNFa wells
[2] = inhibitors of mutant huntingtin aggregation, primary screen, imaging, exon1htt(103Q)mCFP cells, high-content imaging (AID 483;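 active means visual image review flags a hit and inhibition of aggregation exceeds 20%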;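 further: compound exposure lasted 3 days before fixation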;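 on nuclei count: percent of the per-plate median nuclei count of sample wells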); settings: exon1htt(103Q)mCFP cell line, aggregate imaging, at 2 µM; inhibition of aggregation: stronger effect = higher value; nuclei count: measured here: cell count, toxicity
[3] = inhibitors of E-selectin induction by TNFa, primary screen, imaging, HUVEC, immunofluorescence, MLSMR starter and 10KST1 sets (AID 487;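 active means visually confirmed hit in the image check and inhibition above 20%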;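 on inhibition: signal is fraction of cell area covered by stained E-selectin grains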;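 on nuclei count: 100% = median nuclei count of all wells on the same plate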); settings: HUVEC TNFalpha-induced E-selectin immunofluorescence imaging, at 2 µM; inhibition: stronger effect = higher value; nuclei count: measured here: cell number, toxicity
[4] = target: Voltage-gated potassium channel subunit beta-2 (Rattus norvegicus) (UniProt P62483); test: KvBeta enzyme negative modulators, primary screen, biochemical, NADPH fluorescence (AID 622); settings: recombinant KvBeta, 4-cyanobenzaldehyde reduction, at 10 µM, stronger effect = higher value;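 further: slope of raw intensity against log time taken from 70 to 1610 s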
Sequence of Voltage-gated potassium channel subunit beta-2 (Rattus norvegicus) (P62483 whole entry, looked up): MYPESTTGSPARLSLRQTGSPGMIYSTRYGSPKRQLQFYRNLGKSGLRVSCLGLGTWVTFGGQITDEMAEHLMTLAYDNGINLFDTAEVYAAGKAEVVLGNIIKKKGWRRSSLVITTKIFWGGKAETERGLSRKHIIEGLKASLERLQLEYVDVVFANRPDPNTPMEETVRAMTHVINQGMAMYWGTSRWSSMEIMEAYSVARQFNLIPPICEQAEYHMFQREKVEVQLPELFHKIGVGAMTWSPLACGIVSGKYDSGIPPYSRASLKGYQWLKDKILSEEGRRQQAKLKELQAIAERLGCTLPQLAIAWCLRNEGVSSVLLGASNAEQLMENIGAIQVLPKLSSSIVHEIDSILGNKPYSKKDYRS

[5] = target: Voltage-gated potassium channel subunit beta-2 (Rattus norvegicus) (UniProt P62483); test: KvBeta positive modulators, primary screen, biochemical, NADPH fluorescence (AID 623;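 active means NADPH fluorescence slope more negative than the mean of all samples by about 3 SD, 99.7% confidence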;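 further: fluorescence intensity change per second fitted from 20 to 320 s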); settings: Recombinant KvBeta, NADPH fluorescence decrease slope, 10 min; at 10 µM; stronger effect = lower value
[6] = target: Alpha-2C adrenergic receptor (Homo sapiens) (UniProt P18825); test: modulators of alpha2C/GIRK thallium flux, primary screen, cell-based, HEK293 alpha2C/GIRK1/2 (AID 624;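 active means fluorescence slope after compound addition differing from the mean of all screened samples at 99.7% confidence, in either direction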;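 further: slope of fluorescence ratio to pre-addition baseline per second over 15 to 24 s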); settings: thallium flux BTC fluorescence, at 10 µM, actives lie on both sides
Sequence of Alpha-2C adrenergic receptor (Homo sapiens) (P18825 whole entry, looked up): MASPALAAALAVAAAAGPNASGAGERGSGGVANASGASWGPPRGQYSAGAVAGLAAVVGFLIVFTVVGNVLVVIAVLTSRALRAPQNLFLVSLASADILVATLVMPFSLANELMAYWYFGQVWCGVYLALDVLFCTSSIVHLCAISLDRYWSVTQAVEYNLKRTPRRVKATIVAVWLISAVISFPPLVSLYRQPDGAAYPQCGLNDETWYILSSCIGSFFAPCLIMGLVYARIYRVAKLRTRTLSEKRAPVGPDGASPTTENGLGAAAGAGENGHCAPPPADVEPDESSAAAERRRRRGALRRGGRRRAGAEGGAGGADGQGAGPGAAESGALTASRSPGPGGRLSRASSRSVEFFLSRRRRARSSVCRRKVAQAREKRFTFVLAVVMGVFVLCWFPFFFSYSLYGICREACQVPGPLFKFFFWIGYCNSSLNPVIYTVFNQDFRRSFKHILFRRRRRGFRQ

[7] = inhibitors of Sendai virus-induced IRF3 signaling, primary screen, TLR/RLR signaling modifier project, cell-based, Sendai virus stimulus, luciferase, 10K MLSCN set (AID 602276;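 active means inhibition at or above 50% at 10 µM; inactive means inhibition below 50%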;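 further: firefly luciferase from ISG56 promoter only with Renilla not read in this screen; 0% = Sendai virus plus DMSO and 100% = medium plus DMSO without virus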); settings: HEK293 RL24 IRF3 luciferase reporter, at 10 µM, stronger effect = higher value
[8] = inhibitors of poly I:C-induced TLR3 signaling, primary screen, cell-based, poly I:C stimulus, luciferase, 10K MLSCN set (AID 602277;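 active means inhibition of the reporter signal at or above 50%; inactive means inhibition below 50%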); settings: HEK293-TLR3 RL24 IRF3 luciferase reporter, at 10 µM, stronger effect = higher value

Structure (SMILES) | cell count [1] | inhibition [1] | inhibition of aggregation [2] | nuclei count [2] | inhibition [3] | nuclei count [3] | fluorescence slope [4] | NADPH fluorescence slope [5] | slope [6] | inhibition [7] | inhibition [8]
O=C(CSc1nnc(-c2ccccc2Br)o1)Nc1cccc2ccccc12 | 541 | -12.1% (inactive) | 16.2% (inactive) | 81.3% | 33.7% (inactive) | 65.3% | -0.546 (inactive) | 2.3e-05 (inactive) | 0.00661 (inactive) | 1.31% (inactive) | -12.6% (inactive)
CCCC(=O)Nc1cccc(NC(=O)CN2CCN(c3ccccc3OC)CC2)c1 | 693 | -15.2% (inactive) | 17.6% (inactive) | 98.8% | -61.4% (inactive) | 104% | -0.481 (inactive) | -4.6e-05 (inactive) | 0.00587 (inactive) | -1.32% (inactive) | 11.7% (inactive)
CCN(CC)S(=O)(=O)c1ccc2oc(C(=O)N3CCOCC3)c(C)c2c1 | 638 | -12% (inactive) | 5.2% (inactive) | 107% | -96.2% (inactive) | 92.5% | -0.543 (inactive) | -2.8e-06 (inactive) | 0.00418 (inactive) | -1.83% (inactive) | 2.02% (inactive)
CNc1nnc(-c2cccc(N(C)C)c2)s1 | 742 | -5.1% (inactive) | -2.3% (inactive) | 102% | -67.7% (inactive) | 91.1% | -0.135 (active) | -7.2e-06 (inactive) | 0.00491 (inactive) | -27.7% (inactive) | -96.6% (inactive)
CS(=O)(=O)N1CCc2cc(S(=O)(=O)Nc3ccc4oc5c(c4c3)CCCC5)ccc21 | 484 | 7.3% (inactive) | -8.4% (inactive) | 104% | -40% (inactive) | 121% | -0.531 (inactive) | 1.3e-05 (inactive) | 0.00786 (inactive) | 11.9% (inactive) | 3.23% (inactive)
O=C1CCCC2=C1C1(CCCC1)N=C(Nc1nc3ccccc3s1)N2 | 687 | -4.4% (inactive) | -42.8% (inactive) | 139% | -39.4% (inactive) | 117% | -0.257 (inactive) | -9.3e-06 (inactive) | 0.00377 (inactive) | 10.1% (inactive) | 2.82% (inactive)
CCOCCCNC(=O)Cn1ncc2c(=O)oc3ccccc3c21 | 651 | -13.4% (inactive) | -20.1% (inactive) | 98.5% | -32.1% (inactive) | 104% | -0.586 (inactive) | -1.8e-05 (inactive) | 0.00598 (inactive) | 5.54% (inactive) | 30.9% (inactive)
CCN(CC)c1ccc2cc(NC(=O)CCC(=O)O)c(=O)oc2c1 | 463 | -21.1% (inactive) | -6.8% (inactive) | 95% | -33% (inactive) | 101% | -0.0111 (active) | -5.3e-06 (inactive) | 0.00247 (inactive) | 50.8% (active) | 92.5% (active)
O=C(O)CC1NC(=O)N(c2ccccc2)C1=O (centres undefined) | 540 | -4.6% (inactive) | 5.1% (inactive) | 95.5% | -106% (inactive) | 114% | -0.599 (inactive) | 1.8e-06 (inactive) | 0.00411 (inactive) | 16.4% (inactive) | 21.9% (inactive)
COc1ccccc1NC(=O)CSc1nnc(CC(=O)Nc2ccccc2)n1C | 455 | 4.9% (inactive) | -6.2% (inactive) | 89.5% | -44% (inactive) | 103% | -0.442 (inactive) | 3.5e-06 (inactive) | 0.0033 (inactive) | 8.73% (inactive) | 20.7% (inactive)
Cc1noc(/C=C/N(C)C)c1S(=O)(=O)N1CCc2ccccc21 | 611 | 3.4% (inactive) | 24.9% (inactive) | 89.8% | -60.7% (inactive) | 115% | -0.558 (inactive) | -8.6e-06 (inactive) | 0.00715 (inactive) | -1.69% (inactive) | 55.2% (active)
CCc1nn2c(=O)cc(CSc3nc4sc5c(c4c(=O)n3C)CCCC5)nc2s1 | 536 | -14.1% (inactive) | -13.9% (inactive) | 118% | 38% (inactive) | 65.2% | -0.598 (inactive) | 4.1e-05 (inactive) | 0.00602 (inactive) | -3.07% (inactive) | -3.25% (inactive)
COc1ccc(N2CCN(Cc3nc(-c4ccc(Cl)cc4Cl)no3)CC2)cc1 | 596 | -0.7% (inactive) | 4.9% (inactive) | 106% | -48.8% (inactive) | 122% | -0.421 (inactive) | -7.7e-05 (inactive) | 0.00526 (inactive) | 18.6% (inactive) | 22.1% (inactive)
COc1ccc(OCCC(=O)NCc2ccccc2)cc1 | 694 | 0.4% (inactive) | 19.2% (inactive) | 91.9% | -93.5% (inactive) | 102% | -0.509 (inactive) | 9e-06 (inactive) | 0.00495 (inactive) | 4.97% (inactive) | 7.69% (inactive)
